# From PubChem
# JMJD2A Tudor = qHTS Assay for Inhibitors of JMJD2A-Tudor Domain; Lysine-specific demethylase 4A (Homo sapiens), O75164; AlphaScreen JMJD2A-Tudor / H3K4me3 peptide binding; Potency, µM (titrated, usually from 114 µM), for inactives: at the top dose activity change, negative = inhibition, actives largely listed as inhibitors; actives 4.4% (n = 390,000); AID 504339, 2011; note: potency is the fitted concentration of half-maximal effect; % is set by controls: 0 for no effect and ±100 for the full control effect; nearly all actives have a fitted effect of over 50% in size
# PLK1 PBD inh = qHTS for Inhibitors of PLK1-PDB (polo-like kinase 1 - polo-box domain): Primary Screen; Serine/threonine-protein kinase PLK1 (Homo sapiens), P53350; actives 2.8% (n = 360,000); AID 720504, 2013; Potency, µM, without a hit: max response, negative = inhibition, most hits filed as inhibitors; Plk1 PBD binding of FITC phosphopeptide, fluorescence polarization; note: potency is the fitted concentration of half-maximal effect; series mostly up to about 57 µM; % is set by controls: 0 for no effect and ±100 for the full control effect; nearly all actives have a fitted effect of over 65% in size
# G9a inh = qHTS Assay for Inhibitors of Histone Lysine Methyltransferase G9a; Histone-lysine N-methyltransferase EHMT2 (Homo sapiens), Q96KQ7; G9a H3K9 monomethylation, AlphaScreen, 2 h; Potency, µM (top dose mostly 102 µM), without a hit: at the highest dose activity, negative = inhibition, actives largely listed as inhibitors; actives 8.8% (n = 350,000); AID 504332, 2011; note: potency is the fitted concentration of half-maximal effect; % is set by controls: 0 for no effect and ±100 for the full control effect; nearly all actives have a fitted effect of over 75% in size
# Target sequence (Q96KQ7 913-1193 limits assumed): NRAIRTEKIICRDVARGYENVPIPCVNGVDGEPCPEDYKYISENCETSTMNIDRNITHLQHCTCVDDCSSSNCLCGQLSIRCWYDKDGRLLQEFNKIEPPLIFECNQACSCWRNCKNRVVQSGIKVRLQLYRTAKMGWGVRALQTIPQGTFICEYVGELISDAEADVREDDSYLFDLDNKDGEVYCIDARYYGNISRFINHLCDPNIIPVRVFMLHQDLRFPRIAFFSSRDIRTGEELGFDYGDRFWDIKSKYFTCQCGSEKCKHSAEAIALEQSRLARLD
#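 Methyltransferase reactions run at room temperature for 2 h (20 nM enzyme, 500 nM biotin-H3K9 peptide, 20 uM SAM) after a 15 min compound preincubation; product detected by AlphaScreen beads and anti-H3K9me1 antibody.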
# PI5P4K alpha inh = qHTS for Inhibitors of phosphatidylinositol 5-phosphate 4-kinase (PI5P4K); Phosphatidylinositol 5-phosphate 4-kinase type-2 alpha (Homo sapiens), P48426; PI5P4Kalpha enzyme, ADP-Glo luminescence, 60 min; hits give low values; max response, %; actives 1.2% (n = 330,000); active = max response of -50% or lower; inconclusive = between -30% and -50%; inactive = -30% or higher; note: value at the top dose of about 77 µM; % is set by controls: 0 for no effect and ±100 for the full control effect
#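 ADP-Glo luminescence end-point after a 60 min room-temperature kinase reaction. PI5P4Kalpha and substrate in HEPES pH 7.4 buffer with EGTA, 0.1% CHAPS and 5% DMSO; ATP at 5 microM final.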
# HP1b binding inh = HTS for Inhibitors of HP1-beta Chromodomain Interactions with Methylated Histone Tails; Chromobox protein homolog 1 (Homo sapiens), P83916; AlphaScreen HP1-beta / biotin-H3K9me3 peptide binding; Potency, µM (series often up to 114 µM), for the others: at the highest dose activity change, negative = inhibition, most hits filed as inhibitors; actives 0.56% (n = 390,000); AID 540317, 2011; note: potency is the fitted concentration of half-maximal effect; nearly all actives have a fitted effect of over 70% in size
# Target sequence (P83916 whole entry, looked up): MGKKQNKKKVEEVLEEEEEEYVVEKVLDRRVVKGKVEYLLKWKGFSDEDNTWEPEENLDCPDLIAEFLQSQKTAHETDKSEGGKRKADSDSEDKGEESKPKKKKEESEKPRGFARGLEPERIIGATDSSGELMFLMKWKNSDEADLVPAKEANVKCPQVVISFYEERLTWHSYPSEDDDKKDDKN
#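 AlphaScreen: HP1-beta (50 nM) preformed 30 min with biotin-H3(1-18)K9me3 peptide (50 nM) in PBS pH 7.4, 0.01% Tween-20. Compound added for 30 min at RT, then streptavidin donor/nickel chelate acceptor beads (10 ug/mL) for 30 min.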
# BAZ2B block = qHTS Assay for Inhibitors of BAZ2B | Bromodomain adjacent to zinc finger domain protein 2B (Homo sapiens), Q9UIF8 | AlphaScreen BAZ2B-H3K14Ac peptide displacement | Potency, µM (top dose mostly 114 µM), for the others: top-dose activity change, negative = inhibition, usual class: inhibitors | actives 4.4% (n = 360,000) | AID 504333, 2011; note: potency is the fitted concentration of half-maximal effect; % is set by controls: 0 for no effect and ±100 for the full control effect; nearly all actives have a fitted effect of over 60% in size
#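 BAZ2B (50 nM) with biotin-H3(5-23)K14Ac peptide (50 nM) in PBS pH 7.4, 0.01% Tween-20, preformed 30 min, then compound 30 min at room temperature; top concentration 110uM. AlphaScreen streptavidin donor/nickel chelate acceptor beads (10 ug/mL final), 20 min dark, signal read.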
# * = called active by the depositor; ? = inconclusive; . = not tested or not shown; [ ] = another dose, or the depositor's remark. Shown are actives, neighbours in structure and some others; about 12% of the full set was active somewhere. Unless noted, calls come from the whole dose curve; as a rule, active = well fitted curve in the direction sought with a large enough effect; inconclusive = small, poorly fitted or top-dose-only effect, or another doubt; inactive = no such curve, though single readings can be large; an effect the other way counts as inactive or inconclusive.
SMILES,JMJD2A Tudor,PLK1 PBD inh,G9a inh,PI5P4K alpha inh,HP1b binding inh,BAZ2B block
Cc1cccc(NC(=O)c2c(N)sc3c2CCC(C)C3)c1 (stereo unspecified),-27.0%,.,12.6µM*,.,12.6%,-3.0%
O=[N+]([O-])c1ccc(F)cc1F,-14.5%,-5.4%,4.9%[0.501 µM],-0.2,-0.9%,29.3%
Cn1c(N)c(C(=O)Nc2cccc(Cl)c2)c(=O)n(C)c1=O,-2.7%,2.9%,24.9%,5.3,9.2%,10.9%
O=C(O)c1cccc(S(=O)(=O)Nc2ccc([N+](=O)[O-])cc2O)c1,?,-2.8%,22.4µM*,-2.8,10.7%,-27.8%
CCN(CC)CCN(C(=O)c1ccc(C(=O)c2ccccc2)cc1)c1nc2cc3c(cc2s1)OCO3,?,-1.8%,39.8µM*,-21.3,3.4%,?
COC(=O)c1ccc(C(=O)OC)c(NC(=O)CSc2cccc[n+]2[O-])c1,44.7µM*,23.8µM*,.,?,?,-3.2%
COc1ccc(OCC(=O)Nc2ccc(S(=O)(=O)N3CCCC3)cc2)cc1,-4.6%,-9.5%,4.2%,-24.6,4.3%,-9.1%
CC(C)CC1(C)NC(=O)N(CC(=O)Nc2ccccc2Br)C1=O (stereo unspecified),-1.4%,-13.5%,.,0.8,10.6%[57 µM],.
CCOc1ccc2nc(NC(=O)CSc3cn[nH]n3)sc2c1,-18.7%,-4.8%,-43.0%,10.8,21.3%,11.2%
Cc1ccc(C(=O)N/C(=C/c2ccc(N(C)C)cc2)C(=O)NCC2CCCO2)cc1 (stereo unspecified),-29.8%,-7.2%,28.2µM*,-8.4,1.1%,-4.0%
CCOc1ccc(NC(=O)CSc2nnc(-c3ccco3)n2N)cc1,-4.1%,7.6%,40.8%,-0.6,32.7%,-4.4%
Cc1ccc(F)c(C2C3C=CCC(c4ccccc4)C3C(=O)N2Cc2ccccc2)c1 (stereo unspecified),-12.4%,.,.,.,4.6%,.
COc1ccc(N2CCN(C(=O)c3cccnc3SCc3cccc(Br)c3)CC2)cc1,22.4µM*,-0.3%,12.6µM*,0.1,?,?
CCOc1ccccc1-n1c(SCC(=O)N2CCOCC2)nnc1-c1ccccn1,0.3%,0.3%,14.0%[59 µM],-1.4,23.0%,-33.5%
O=C(Nc1ccccc1C(=O)O)c1ccc(CN2C(=O)c3ccccc3C2=O)cc1,-28.1%,-4.9%,-16.5%,-53.4*,23.5%,-27.9%
O=C(Nc1nnc([C@H]2C[C@H](O)[C@@H](CO)O2)s1)c1cccc(OC(F)(F)F)c1,.,-3.9%,.,1.9,.,.
O=C(/C=C/c1ccco1)OCn1nnc2ccccc2c1=O,-12.8%,-7.5%,35.5µM*,3.1,16.6%,56.2µM*
CCn1c(-c2cc(-c3cc(C)ccc3C)nc3ccccc23)n[nH]c1=S,56.2µM*,-9.1%,28.2µM*,-8.2,15.2%,?
CCOC(=O)C(=O)N1CCC(C(=O)OCC)CC1,-6.0%,1.0%,?,5.0,15.6%,-18.5%
CC(C)(C)C#CC(CCc1ccccc1)OS(N)(=O)=O (stereo unspecified),.,.,?,.,.,-1.6%[57.1 µM]
O=C(/C=C/c1cn(-c2ccccc2)nc1-c1cccnc1)c1ccco1,?,-4.8%,-31.7%,-9.1,4.5%,?
Cn1sc(NC(=O)c2cccc(Cl)c2)nc1=O,-14.6%,-0.2%,.,-14.4,39.2%,-3.7%
O=C(COC(=O)C1COc2ccccc2O1)Nc1ccccc1OC(F)F (stereo unspecified),-15.8%,-5.5%,.,4.5,29.9%,.
CCOc1ccc(-c2nnc3ccc(SCC(=O)N4CCCCC4)nn23)cc1,-9.0%,-19.9%,35.5µM*,6.1,66.3%,7.7%
CCOC(=O)C1CCN(S(=O)(=O)c2c(Cl)ccc3nonc23)CC1,.,.,50.1µM*,.,.,-16.7%
SMILES,JMJD2A Tudor,PLK1 PBD inh,G9a inh,PI5P4K alpha inh,HP1b binding inh,BAZ2B block
COc1ccc(N2CCN(C(=O)Nc3ccccc3Cl)CC2)cc1,-22.2%,-0.2%,?,1.3,1.1%,-16.2%
CSc1ccc2nnc(-c3ccc(C)cc3)n2n1,-20.0%[57.1 µM],.,.,.,19.9%[57 µM],.
Cc1noc(C)c1NC(=O)Nc1ccc2c(c1)C(=O)N([C@H](C)CO)C[C@H](C)[C@@H](CN(C)S(=O)(=O)c1cccs1)O2,-21.3%,-16.8%,.,3.0,22.5%,.
C=CCn1c(-c2csc(-c3ccc(OC)c(OC)c3)n2)n[nH]c1=S,7.94µM*,-15.0%,2.24µM*,1.1,24.5%,-8.1%
COCCN(C(=O)COC(=O)c1ccc(C)s1)c1c(N)n(Cc2ccccc2)c(=O)[nH]c1=O,-5.4%,-4.2%,-3.3%,9.9,21.7%,13.0%
COc1cc(NC(=O)CC(c2cccs2)N2Cc3ccccc3C2=O)cc(OC)c1OC (stereo unspecified),7.6%,.,-30.5%[59 µM],.,26.5%,-21.5%
COCC1CCCCN1C(=O)c1ccc(OC2CCN(Cc3ccccn3)CC2)cc1 (stereo unspecified),25.1µM*,-1.7%,2.6%,-8.6,17.7%,-38.5%
Nc1c(O)ccc2c1C(=O)c1ccccc1C2=O,?,-24.1%,2.51µM*,-56.9*,15.8µM*,25.1µM*
COc1ccc(CNC(=O)N2CCN(C(=O)c3ccccc3)CC2)cc1,-0.3%,-8.5%,-18.4%,3.6,13.4%,4.6%
CCn1c(CNC(=O)c2ccc(OC)c(OC)c2)nnc1SCC(=O)c1ccc(OC)cc1,-4.1%[11.4 µM],?,11.2µM*,-3.2,-13.1%,-4.4%
O=C(O)C1OC(Oc2c(-c3ccc(O)c(O)c3)oc3cc(O)cc(O)c3c2=O)C(O)C(O)C1O (stereo unspecified),31.6µM*,-12.0%,31.6µM*,?,?,35.5µM*
Cn1nccc1-c1coc2c(C(=O)NCc3ccccc3)cccc12,.,-12.2%,.,-1.8,.,.
CN(C)S(=O)(=O)Nc1cc(Cl)cc(Cl)c1,39.8µM*,29.9µM*,-12.2%[59 µM],-29.6,-2.0%,-9.6%
COc1ccc(N2CCN(C(=O)c3ccc(Cl)c(S(=O)(=O)N4CCCC4)c3)CC2)cc1,?,-6.6%,39.8µM*,0.1,-1.1%,70.8µM*
COC(=O)C1=C(C(=O)OC)SC(=C2C(=S)C(C)(C)N(C(=O)C3CC3)c3ccccc32)S1,6.31µM*,-12.2%,1.58µM*,.,7.08µM*,8.91µM*
CCCS(=O)(=O)NC(=O)C1(C)CCCN(C(=O)c2ccc(SC(F)(F)F)cc2)C1 (stereo unspecified),.,5.2%,.,-2.6,.,.
Cc1csc(NC(=O)c2ccco2)c1C(=O)c1ccccc1,-8.3%,-13.5%,-6.4%,4.2,29.8%,-12.0%
CCCCN1C[C@H](Cc2ccccc2)[C@@H](CC(=O)NC)C1=O,.,-2.2%,.,-0.9,.,.
CCOc1ccc(NC(=O)C(=O)NCCN2CCN(S(=O)(=O)c3ccccc3)CC2)cc1,?,23.8µM*,-1.3%,-20.5,-1.9%,-2.2%
